The structures appear in SMILES notation. Several values for one entry are separate records, joined by “and”; a condition that tells them apart may be missing. Equal values may be shown once. Where a name gives a salt, the structure may show the parent alone. Among all 5,800 compounds or so, about 620 (11%) showed activity. The list comes from a sample in which actives are over-represented; it also holds similar structures and randomly drawn compounds. Values without a mark were called inactive.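 Rule for the calls: active = score above a cut-off or among the top three wells of a plate; in these data no inactive exceeds 0.85.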

For the assay, the system named is primary human hepatic stellate cells (donor 1). The assay is described as follows: scaled lipid accumulation score (0 = DMSO-like, 1 = nortriptyline-like); higher = stronger HSC inactivation (lipid re-accumulation), active = hit call of the paper. The settings on record: 48 h.
Where [1] appears, read: library stock concentration: 3.33 mM.
Setting [2] is: library stock concentration: 10 mM.
Where [3] appears, read: library stock concentration: 1 mM.
[4] abbreviates: library stock concentration: 80 uM.
[5] abbreviates: library stock concentration: 400 uM.
The mark [6] stands for this setting: library stock concentration: 2 mM.

For the compound `CO[C@H]1C[C@@H]2CC[C@@H](C)[C@@](O)(O2)C(=O)C(=O)N2CCCC[C@H]2C(=O)O[C@H]([C@H](C)C[C@@H]2CC[C@@H](OC(=O)C(C)(CO)CO)[C@H](OC)C2)CC(=O)[C@H](C)/C=C(\C)[C@@H](O)[C@@H](OC)C(=O)[C@H](C)C[C@H](C)/C=C/C=C/C=C/1C`, the “scaled lipid accumulation score” value reads like this: under setting [1], 0.032; under setting [2], 0.094.

Take `CN1CCN(C2CCN(C(=O)Nc3cc(Oc4ccc(NC(=O)C5(C(=O)Nc6ccc(F)cc6)CC5)c(F)c4)ccn3)CC2)CC1` [Golvatinib (E7050)] [listing 1 of 2 here]: the “scaled lipid accumulation score” value under setting [2] was 0.429.

For the compound `CN1CCN(C2CCN(C(=O)Nc3cc(Oc4ccc(NC(=O)C5(C(=O)Nc6ccc(F)cc6)CC5)c(F)c4)ccn3)CC2)CC1` [Golvatinib (E7050)] [listing 2 of 2 here], the “scaled lipid accumulation score” value under setting [1] was 0.979 (active).

With `CC/C=C\C/C=C\C/C=C\C/C=C\C/C=C\C/C=C\CCC(=O)NCCO` [Docosahexaenoyl Ethanolamide], under setting [3], the “scaled lipid accumulation score” value was 0.03.

On to `COc1cc(N2CCC(N3CCN(C)CC3)CC2)ccc1Nc1ncnc(Nc2ccccc2S(=O)(=O)C(C)C)n1`, for which the “scaled lipid accumulation score” value is not above 0 under setting [4], 0.045 under setting [5], 0.433 under setting [6] and 0.819 under setting [2].

Consider `COc1cc(OC2CCN(C)CC2)ccc1Nc1ncc2c(n1)n(C1CCCC1)c(=O)n2C` [listing 1 of 2 here], for which the “scaled lipid accumulation score” value under setting [1] is 0.441.

Turning to `COc1cc(OC2CCN(C)CC2)ccc1Nc1ncc2c(n1)n(C1CCCC1)c(=O)n2C` [listing 2 of 2 here], the “scaled lipid accumulation score” value under setting [2] is 1.06 (active).

Take `C[C@H](C(=O)O)c1ccc(-c2ccccc2)c(F)c1` [(S)-Flurbiprofen]: under setting [3], the “scaled lipid accumulation score” value was 0.003.

Regarding `Nc1ccc(C(=O)Nc2cccc(-c3nc(N4CCOCC4)c4oc5ncccc5c4n3)c2)cn1` [listing 1 of 3 here], the “scaled lipid accumulation score” value under setting [2] is 0.915 (active).

Take `Cl.Nc1ccc(C(=O)Nc2cccc(-c3nc(N4CCOCC4)c4oc5ncccc5c4n3)c2)cn1`: the “scaled lipid accumulation score” value under setting [6] is 1.74 (active) and the “scaled lipid accumulation score” value under setting [2] is 1.25 (active).

Turning to `Nc1ccc(C(=O)Nc2cccc(-c3nc(N4CCOCC4)c4oc5ncccc5c4n3)c2)cn1` [listing 2 of 3 here], under setting [2], the “scaled lipid accumulation score” value is 0.995 (active).

On to `Nc1ccc(C(=O)Nc2cccc(-c3nc(N4CCOCC4)c4oc5ncccc5c4n3)c2)cn1` [listing 3 of 3 here], for which the “scaled lipid accumulation score” value runs as follows: under setting [4], not above -0.009; under setting [5], 0.031 and ≤ -0.005; under setting [6], 0.229; under setting [1], 0.647.

In the case of `Oc1cccc(-c2nc(N3CCOCC3)c3sccc3n2)c1` [PI3-Kinase .alpha. Inhibitor 2], the “scaled lipid accumulation score” value under setting [3] was not above 0.

For the compound `O=c1cc(N2CCOCC2)oc2c1ccc1ccccc12` [DNA-PK Inhibitor II], under setting [1], the “scaled lipid accumulation score” value is not above 0.

For `CC(C)(O)c1cc2nc(-c3cnc(N)nc3)nc(N3CCOCC3)c2s1`, the “scaled lipid accumulation score” value is not above -0.005 under setting [5], not above -0.005 under setting [6] and 0.006 under setting [2].

With `Cc1c(CN2CCN(C(=O)[C@H](C)O)CC2)sc2c(N3CCOCC3)nc(-c3cnc(N)nc3)nc12`, the “scaled lipid accumulation score” value by setting is: under setting [4], 0.079; under setting [5], not above -0.015; under setting [6], not above -0.016; under setting [1], not above 0; under setting [2], ≤ 0 and ≤ -0.016.

Turning to `COc1ccc(-c2nc(N3CCOCC3)c3sc(CN(C)c4ncc(C(=O)NO)cn4)cc3n2)cn1`, the “scaled lipid accumulation score” value reads like this: under setting [4], 0.745; under setting [5], 0.648; under setting [6], 0.67; under setting [1], 0.439; under setting [2], 0.447 and 0.588.

For `O=c1cc(N2CCOCC2)oc2c1ccc1ccccc12`, the “scaled lipid accumulation score” value under setting [4] is not above 0; the “scaled lipid accumulation score” value under setting [5] is not above 0; the “scaled lipid accumulation score” value under setting [6] is not above 0; the “scaled lipid accumulation score” value under setting [2] was ≤ 0 and 0.033.

In the case of `Oc1cccc(-c2nc(N3CCOCC3)c3oc4ncccc4c3n2)c1` [listing 1 of 2 here], the “scaled lipid accumulation score” value under setting [2] is 0.923 (active).

Take `Oc1cccc(-c2nc(N3CCOCC3)c3oc4ncccc4c3n2)c1` [listing 2 of 2 here]: the “scaled lipid accumulation score” value by setting is: under setting [4], 0.118; under setting [5], 0.051 and ≤ -0.005; under setting [3], not above 0; under setting [6], ≤ -0.009 and ≤ -0.005; under setting [1], 0.203 and 0.016; under setting [2], 0.796 and 0.279.

`CC(Cc1ccc(O)c(O)c1)C(C)Cc1ccc(O)c(O)c1` (centres undefined) [Nordihydroguaiaretic Acid]: the “scaled lipid accumulation score” value under setting [3] was 0.042.

With `COc1ccc(-n2c(C)c([N+](=O)[O-])c3ccc(O)cc32)cc1`, the “scaled lipid accumulation score” value runs as follows: under setting [1], 0.252; under setting [2], 0.703.

As to `O/N=C/c1ccc(-c2ccc(O)c(F)c2)c(Cl)c1O`, the “scaled lipid accumulation score” value under setting [2] was 0.02.

In the case of `COc1ccc([C@H]2CNC(=O)C2)cc1OC1CCCC1` [(S)-(+)-Rolipram], under setting [2], the “scaled lipid accumulation score” value was not above -0.006.

Regarding `C[C@H](N)C(=O)CCCCCC(=O)O` [KAPA (hydrochloride)], under setting [3], the “scaled lipid accumulation score” value is 0.007.

For `O=C1[C@H](Cc2ccc(O)cc2)N2C(=O)CCN(C(=O)NCc3ccccc3)[C@H]2CN1Cc1cccc2ccccc12`, the “scaled lipid accumulation score” value was not above 0 under setting [1] and 0.29 under setting [2].

Regarding `CC(=Cc1ccc(C(=O)O)cc1)c1ccc2c(c1)C(C)(C)CCC2(C)C`, the “scaled lipid accumulation score” value reads like this: under setting [3], not above -0.021; under setting [2], not above 0.

Consider `CC(=Cc1ccc(C(=O)O)cc1)c1ccc2c(c1)C(C)(C)CCC2(C)C` [TTNPB (Arotinoid Acid)], for which the “scaled lipid accumulation score” value was not above 0 under setting [1] and not above -0.001 under setting [2].

Consider `CCCCCCCCCC(=O)N[C@@H](Cc1c[nH]c2ccccc12)C(=O)N[C@@H](CC(N)=O)C(=O)N[C@@H](CC(=O)O)C(=O)N[C@@H]1C(=O)NCC(=O)N[C@@H](CCCN)C(=O)N[C@@H](CC(=O)O)C(=O)N[C@H](C)C(=O)N[C@@H](CC(=O)O)C(=O)NCC(=O)N[C@H](CO)C(=O)N[C@@H]([C@H](C)CC(=O)O)C(=O)N[C@@H](CC(=O)c2ccccc2N)C(=O)O[C@@H]1C` [DAPTOMYCIN (5 millimolar/DMSO)], for which, under setting [2], the “scaled lipid accumulation score” value was not above 0.

`CC(C)c1nn(-c2c(Cl)cccc2Cl)c2nc(Cc3ccc(OCCO)cc3)[nH]c(=O)c12`: the “scaled lipid accumulation score” value is, setting by setting: under setting [4], 0.074; under setting [5], 0.071; under setting [6], 0.275; under setting [2], 0.136.

As for `O=[N+]([O-])c1ccccc1S(=O)(=O)NCC1CCC(CNCC2CCc3ccccc3C2)CC1` (centres undefined) [NTNCB hydrochloride], the “scaled lipid accumulation score” value under setting [2] is 0.622.

With `NC(=O)N/N=C/c1ccc(Oc2ccc(F)cc2)cc1`, the “scaled lipid accumulation score” value under setting [2] is 0.015.

As to `C#C[C@]1(O)CC[C@H]2[C@@H]3CCC4=Cc5oncc5C[C@]4(C)[C@H]3CC[C@@]21C`, the “scaled lipid accumulation score” value under setting [2] is 0.336.

Take `C#C[C@]1(O)CC[C@H]2[C@@H]3CCc4cc(O)ccc4[C@H]3CC[C@@]21C` [Ethinyl estradiol]: the “scaled lipid accumulation score” value (library stock concentration: 6.7 mM) was 0.516 and the “scaled lipid accumulation score” value under setting [2] was not above 0.

As for `C#C[C@]1(O)CC[C@H]2[C@@H]3CCc4cc(O)ccc4[C@H]3CC[C@@]21C` [Ethinyl Estradiol], the “scaled lipid accumulation score” value is not above 0 under setting [1] and 0.277 under setting [2].

With `C#C[C@]1(O)CC[C@H]2[C@@H]3CCC4=Cc5oncc5C[C@]4(C)[C@H]3CC[C@@]21C` [Danazol], the “scaled lipid accumulation score” value was 0.447. Further, the “scaled lipid accumulation score” value (library stock concentration: 5.9 mM) is 0.204 and 0.103. In addition, the “scaled lipid accumulation score” value under setting [2] is not above 0.

For `C#C[C@]1(O)CC[C@H]2[C@@H]3CCC4=Cc5oncc5CC4(C)[C@H]3CCC21C` (some centres undefined) [Danazol], the “scaled lipid accumulation score” value under setting [2] was 0.915 (active).

On to `C#C[C@]1(O)CC[C@H]2[C@@H]3CCc4cc(O)ccc4[C@H]3CC[C@@]21C`, for which the “scaled lipid accumulation score” value under setting [2] is 0.186.

Turning to `CC(C)NCCN(C(C)C)S(=O)(=O)c1ccc(Cl)cc1Cl`, the “scaled lipid accumulation score” value under setting [2] is 0.722.

`CCCCc1oc2ccccc2c1C(=O)c1cc(I)c(OCCN(CC)CC)c(I)c1`: the “scaled lipid accumulation score” value runs as follows: (library stock concentration: 7.3 mM) 0.281; (library stock concentration: 9.5 mM) 1.34 (active).

As to `CCCCc1oc2ccc(NS(C)(=O)=O)cc2c1C(=O)c1ccc(OCCCN(CCCC)CCCC)cc1` [Dronedarone HCl], the “scaled lipid accumulation score” value under setting [1] was 0.642 and the “scaled lipid accumulation score” value under setting [2] is 0.263.

In the case of `CCCCc1cc2ccccc2c(OCCN(C)C)n1` [Dimethisoquin hydrochloride], the “scaled lipid accumulation score” value is 0.71.

Take `CCCCc1oc2ccccc2c1C(=O)c1cc(I)c(OCCN(CC)CC)c(I)c1` [Amiodarone hydrochloride]: the “scaled lipid accumulation score” value is 0.445. The “scaled lipid accumulation score” value (library stock concentration: 2.9 mM) was 0.417.

Consider `CCc1oc2ccccc2c1C(=O)c1cc(Br)c(O)c(Br)c1`, for which the “scaled lipid accumulation score” value under setting [2] was not above 0.

`CCc1oc2ccccc2c1C(=O)c1cc(Br)c(O)c(Br)c1` [Benzbromarone]: the “scaled lipid accumulation score” value was 0.013. Besides, under setting [1], the “scaled lipid accumulation score” value is not above 0. Besides, the “scaled lipid accumulation score” value (library stock concentration: 4.7 mM) is not above 0. Further, the “scaled lipid accumulation score” value under setting [2] is not above -0.001.

`CCCCc1oc2ccccc2c1C(=O)c1cc(I)c(OCCN(CC)CC)c(I)c1.Cl` [Amiodarone HCl]: the “scaled lipid accumulation score” value under setting [2] is 1.27 (active).

On to `CCCCc1oc2ccccc2c1C(=O)c1cc(I)c(OCCN(CC)CC)c(I)c1` [Amiodarone HCl], for which the “scaled lipid accumulation score” value under setting [1] is 0.394.

With `CCCCc1oc2ccccc2c1C(=O)c1cc(I)c(OCCN(CC)CC)c(I)c1` [Amiodarone], where the note is “library stock concentration: 3.1 mM”, the “scaled lipid accumulation score” value was 0.438.

Regarding `CCCCc1oc2ccccc2c1C(=O)c1cc(I)c(OCCN(CC)CC)c(I)c1.Cl` [Amiodarone hydrochloride], the “scaled lipid accumulation score” value under setting [2] was 1.04 (active).

For the compound `NC(=O)c1cc[n+](CC2=C(C(=O)O)N3C(=O)[C@@H](NC(=O)C(c4ccccc4)S(=O)(=O)[O-])[C@H]3SC2)cc1` (some centres undefined) [Cefsulodin sodium salt hydrate], under setting [2], the “scaled lipid accumulation score” value is 0.04.

As for `NC(=O)c1ccc2nc(-c3ccc(Oc4ccc(Cl)cc4)cc3)[nH]c2c1` [Chk2 Inhibitor II], the “scaled lipid accumulation score” value under setting [1] was not above 0.

With `CCCCCCCCCCCCC/C=C/[C@@H](O)[C@H](CO)NCCCCCCCC` [C8 Ceramine], under setting [3], the “scaled lipid accumulation score” value is 0.067.

Regarding `CCCCCCCCCCCCC/C=C/[C@@H](O)[C@H](CO)NCCCCCCCC` [C-8 Ceramine], the “scaled lipid accumulation score” value under setting [3] was 0.054.

As for `CCCCCC(O)C=CC1C(O)CC(O)C1CC=CCCCCOC` (stereo not drawn) [Prostaglandin F2.alpha. Alcohol methyl ether], the “scaled lipid accumulation score” value under setting [3] is not above 0.

As for `Cc1nc2c(-c3cnc(N)nc3)nc(N3CCOCC3)nc2n1C(C)C`, the “scaled lipid accumulation score” value was 0.019 under setting [1] and not above -0.001 under setting [2].

Source of the values: the supplement of paper PMC9135407.
